# PubChem BioAssay (NCATS)
# Records with an inconclusive call do not appear. Active and inactive are the calls of the source. Calls follow the shape of the dose curve; as a rule, active = well fitted activation curve with a large enough effect; inconclusive = small, poorly fitted or top-dose-only effect; inactive = no such curve, though single readings can be large or run the other way.
# Target: Cellular tumor antigen p53 (Homo sapiens) (UniProt P04637)
# Assay: Primary qHTS for small molecule compounds that upregulate eGFP-tagged delta133p53alpha (in N-terminal) cells. (AID 2060322); also: nearly all actives have a fitted effect of over 75% in size;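 as to activation: cells pre-induced with doxycycline then dosed without doxycycline; series mostly up to about 56 µM; 0% = DMSO vehicle and 100% = reference activator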
# Details: NCI-H358 eGFP-delta133p53alpha fluorescence, 24 h; activation: active compounds read high
# Outline: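 NCI-H358 cells pre-induced 24 h with 10 ng/ml doxycycline for eGFP-delta133p53alpha, plated dox-free and exposed 24 h at 37C to titrated compounds. Fixed, Hoechst-stained; gated GFP peak intensity by laser scanning cytometry, normalized to DMSO (0%) and 57.5 uM 5-azacytidine (100%).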
# Potency is read from the fitted curve at half-maximal effect.
# Cellular tumor antigen p53 (Homo sapiens), sequence (P04637 whole entry, looked up): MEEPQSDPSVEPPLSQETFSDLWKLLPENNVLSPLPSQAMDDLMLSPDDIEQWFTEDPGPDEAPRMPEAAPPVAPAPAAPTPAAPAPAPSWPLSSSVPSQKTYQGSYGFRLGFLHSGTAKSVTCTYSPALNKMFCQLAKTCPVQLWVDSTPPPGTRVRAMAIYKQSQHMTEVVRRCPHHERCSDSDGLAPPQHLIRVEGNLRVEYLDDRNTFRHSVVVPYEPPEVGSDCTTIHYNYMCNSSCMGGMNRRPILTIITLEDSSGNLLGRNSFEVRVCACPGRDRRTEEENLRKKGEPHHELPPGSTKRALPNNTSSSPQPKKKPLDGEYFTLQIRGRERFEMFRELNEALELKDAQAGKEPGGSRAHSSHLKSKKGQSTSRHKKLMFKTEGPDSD
SMILES,activation,Potency
O=C(CCCN1CCN(c2ccc(F)cc2)CC1)NC1c2ccccc2CSc2ccccc21 (stereo not drawn),-15% (inactive),–
Cc1nc2ccc(Oc3ccc(F)cc3)cc2c(=O)n1C[C@H]1CCCN(C(C)C)C1,-12.4% (inactive),–
CCCCn1c(-c2ccccc2)nc(-c2ccccc2)c1CN(Cc1ccc2c(c1)OCO2)Cc1ccc2c(c1)OCO2,-10% (inactive),–
O=C(CC1C(=O)Nc2ccccc21)OC[C@H]1O[C@@H](OCCc2ccc(O)cc2)[C@H](O)[C@@H](O)[C@@H]1O (stereo partly drawn),0% (inactive),–
CC[C@H](C)/C=C(C)/C=C/C1=CC2=CC(=O)[C@]3(C)OC(=O)[C@@H](C(C)=O)[C@@H]3C2=CO1,–,18.6 µM (active)
N#Cc1ccc(Nc2nc(-c3ccc(O)cc3O)cs2)cc1C(F)(F)F,–,26.9 µM (active)
CC1(C)CC[C@]2(C(=O)O[C@@H]3O[C@H](CO[C@@H]4O[C@H](CO)[C@@H](O)[C@H](O)[C@H]4O[C@@H]4O[C@H](CO)[C@H](O)[C@H](O)[C@H]4O)[C@@H](O)[C@H](O[C@@H]4O[C@H](CO)[C@@H](O)[C@H](O)[C@H]4O)[C@H]3O)CC[C@]3(C)C(=CCC4[C@@]5(C)CC[C@H](O[C@@H]6OC[C@@H](O)[C@H](O)[C@H]6O)[C@@](C)(C(=O)O)C5CC[C@]43C)[C@@H]2C1 (stereo partly drawn),1.53% (inactive),–
CC1OC(O[C@H]2[C@@H](O)C[C@@]3(C)C([C@H](O)C[C@]4(C)C3CC=C3C5CC(C)(C)CC[C@]5(C(=O)OC5OC(CO)C(O)C(O)C5OC5OCC(OC6OCC(OC7OCC(O)C(O)C7O)C(O)C6O)C(OC6OCC(O)(CO)C6O)C5O)CC[C@]34C)[C@]2(C)CO)C(O)C(O)C1O (stereo partly drawn),-6.11% (inactive),–
